Source: PubChem BioAssay (Broad Institute)
NOMO-1 viab – NOMO-1 AML cell viability reduction, primary screen, STK33 inhibitor project, CellTiter-Glo luminescence; NOMO-1 AML viability, 72 h; inhibition, % (concentration not given with the values); 7.5% of 37,000 active; in the data active means inhibition above about 80%; inconclusive means no clear call, values can overlap the other calls
MITF inh – inhibitors of MITF, primary screen, MITF inhibitor project, cell-based, luminescence; TRPM1 promoter luciferase, 24 h; inhibition, % (test concentration not listed); 0.28% of 37,000 active; in the data active means inhibition above about 85%; inconclusive means no clear call, values can overlap the other calls; inactive means below about 68%;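 further: human melanocyte line stably carrying TRPM1 promoter luciferase reporter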
Shh pathway inh – Hedgehog pathway signaling inhibitors, primary screen, luminescence, Shh-LIGHT2 cells, Gli-luciferase; inhibition, % (no concentration beside the values); Shh-LIGHT2 Gli-luciferase reporter, 30 h; 2.1% of 22,000 active; AID 2313, 2010;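 active means mean inhibition across valid replicates above about 65%, limit read from the data; inconclusive means mean under the limit, yet half or more replicates past it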;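 further: pathway switched on by Shh-conditioned medium diluted 1 in 25 in low serum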
Numbers without * were called inactive; ? = inconclusive; . = no result shown. Only some compounds are listed: those with a hit (about 7.8% of all), similar ones and a draw of the others.

SMILES	NOMO-1 viab	MITF inh	Shh pathway inh
CC(=Nc1ccccc1C(F)(F)F)c1cccs1	7	-14	28
COc1ccc(CN(C)C[C@H]2Oc3ccc(NC(=O)CCC(F)(F)F)cc3CC(=O)N([C@H](C)CO)C[C@H]2C)cc1	9	-3	.
COc1ccc(S(=O)(=O)N(C)C[C@@H]2Oc3ccc(NS(=O)(=O)c4ccccc4)cc3CC(=O)N([C@@H](C)CO)C[C@@H]2C)cc1	-4	-3	31
Cc1noc(C)c1S(=O)(=O)Nc1ccc2c(c1)CC(=O)N([C@@H](C)CO)C[C@@H](C)[C@@H](CN(C)C(=O)Nc1ccccc1)O2	-5	-3	.
O=S(=O)(Nc1nc2ccccc2nc1Nc1ccccc1F)c1ccc(Cl)cc1	28	34	98*
CCC(C)C1NC(=O)C(CC(C)C)NC(=O)C(CC(=O)O)NC(=O)C(C(C)C)NC(=O)C(CC(C)C)NC(=O)C(CC(C)C)NC(=O)C(CCC(N)=O)NC(=O)CC(CCCCCCCCCC(C)C)OC1=O (configuration not stated)	.	.	77*
COc1ccc(NC(=O)N(C)C[C@H]2OCCCC[C@@H](C)Oc3ccc(NS(=O)(=O)c4ccc(C)cc4)cc3C(=O)N([C@H](C)CO)C[C@@H]2C)cc1	9	-3	-6
C[C@@H]1CN([C@H](C)CO)C(=O)Cc2cc(NC(=O)C3CCCCC3)ccc2O[C@@H]1CN(C)Cc1ccc(Cl)c(Cl)c1	114*	26	33
C[C@H](CO)N1C[C@H](C)[C@H](CN(C)CC2CCCCC2)Oc2ccc(NC(=O)Nc3ccccc3)cc2CC1=O	106*	-14	3
COc1cc(/C=C/C(=O)OC2CC3CCC2(C)C3(C)C)ccc1O (configuration not stated)	104*	-86	2
C[C@@H]1CN([C@@H](C)CO)C(=O)c2cccc(NC(=O)CCCCCC(=O)Nc3ccccc3N)c2O[C@@H]1CN(C)S(=O)(=O)c1ccccc1	104*	27	.
CC(Oc1ccc(Cl)cc1Cl)C(=O)Nc1ccccc1-c1nc2ccccc2s1 (configuration not stated)	-13	2	.
C[C@H]1CN([C@@H](C)CO)C(=O)Cc2cc(NC(=O)Nc3ccc(C(F)(F)F)cc3)ccc2O[C@@H]1CN(C)Cc1ccncc1	20	3	38
Oc1ccc(Cl)c2cccnc12	110*	37	-9
C[C@H]1CN([C@@H](C)CO)C(=O)Cc2cc(NC(=O)CCCCCC(=O)Nc3ccccc3N)ccc2O[C@@H]1CN(C)Cc1ccc(-c2ccccc2)cc1	140*	19	.
CS(=O)(=O)N(CC(=O)NC1CCCCCC1)c1cc(Cl)c(Cl)cc1Cl	4	35	.
Oc1c(C(Nc2cccnc2)c2ccccc2F)ccc2cccnc12 (configuration not stated)	116*	59	.
O=C(COc1ccc(Cl)cc1)Nc1ccc(O)c(-c2nc3ccccc3o2)c1	98*	57	.
COc1cc(NC(=O)C(Sc2nc(C)cc(C)c2C#N)c2ccccc2)c(OC)cc1Cl (configuration not stated)	6	-4	32
C[C@H](CO)N1C[C@H](C)[C@H](CN(C)C(=O)Nc2ccc3c(c2)OCO3)Oc2ccc(NC(=O)CCC(F)(F)F)cc2C1=O	-2	-10	-20
Cn1c(SCc2ccc(C(F)(F)F)cc2)nnc1-c1ccc(OCC(F)(F)F)nc1	28	26	74*
COc1ccc(S(=O)(=O)N(C)C[C@@H]2Oc3ccc(NC(=O)Nc4cccc5ccccc45)cc3C(=O)N([C@H](C)CO)C[C@@H]2C)cc1	29	-11	23
CCN(CC)c1n[nH]nc1-c1cccc(Cl)c1	1	-93	-129
CCN(CC)CCC1S(=O)(=O)CC(c2ccccc2)CS1(=O)=O (configuration not stated)	-1	-11	-46
CCCCc1ccc2nc(NC(=O)OC)[nH]c2c1	120*	20	41
SMILES	NOMO-1 viab	MITF inh	Shh pathway inh
Cn1nnc(NC(=O)COc2ccc(C3CCCCC3)cc2)n1	8	-4	.
CNC[C@H]1OCCCC[C@@H](C)Oc2ccc(NS(=O)(=O)c3ccc(C)cc3)cc2C(=O)N([C@H](C)CO)C[C@@H]1C	15	2	.
Cc1ccc(C(C)C)cc1OCC(O)Cn1c(C)nc2ccccc21 (configuration not stated)	105*	55	.
C/C=C(/C)C(=O)O[C@H]1C=C(CO)C(=O)[C@H](OC(=O)/C(C)=C/CO)[C@H]1C(C)C	122*	106*	46
COc1ccc(NC(=O)COc2ccc(Cl)cc2)cc1NC(=O)c1ccco1	-5	-2	.
C[C@@H]1CN([C@@H](C)CO)C(=O)c2cccc(NC(=O)C3CCCCC3)c2O[C@@H]1CN(C)Cc1ccc(-c2ccccc2)cc1	77	10	6
C[C@@H]1CN([C@H](C)CO)C(=O)c2cc(NS(=O)(=O)c3ccc(F)cc3)ccc2O[C@H]1CN(C)Cc1ccc(C(=O)Nc2ccccc2N)cc1	58	-3	.
Cc1noc(C)c1S(=O)(=O)Nc1ccc2c(c1)C(=O)N([C@H](C)CO)C[C@H](C)[C@@H](CN(C)Cc1ccccc1)OCCCC[C@@H](C)O2	9	2	-15
COc1ccc(S(=O)(=O)N(C)C[C@H]2Oc3ccc(NC(=O)CCC(F)(F)F)cc3C(=O)N([C@H](C)CO)C[C@H]2C)cc1	13	-10	.
COc1ccc(CN(C)C[C@H]2Oc3ccc(NC(=O)Nc4ccc(OC)cc4)cc3CC(=O)N([C@@H](C)CO)C[C@H]2C)cc1	1	7	13
Cc1ccc(S(=O)(=O)N(C)C[C@H]2Oc3c(NC(=O)C4CCCCC4)cccc3C(=O)N([C@H](C)CO)C[C@@H]2C)cc1	30	-8	0
C[C@@H]1CN([C@@H](C)CO)C(=O)c2cc(NC(=O)Cc3cn(C)c4ccccc34)ccc2O[C@@H]1CN(C)Cc1ccc(Cl)c(Cl)c1	92*	40	.
C[C@@H]1CN([C@H](C)CO)C(=O)Cc2cc(NC(=O)Nc3ccc(C(F)(F)F)cc3)ccc2O[C@H]1CN(C)Cc1ccc2c(c1)OCO2	-13	-18	.
O=C(c1cnc2n(c1=O)CCS2)N(c1ccccc1)C1CCCCC1	19	8	-37
COc1cc(CC(CO)C(CO)Cc2ccc(O)c(OC)c2)ccc1O (configuration not stated)	10	-6	-34
